Results reported in the supplement of paper PMC10338343.
± gives the standard deviation.

These sequences were tested on MILI (PIWIL2) piRISC loaded with L1MC piRNA (26 nt) (assay: pre-steady-state target cleavage rate (min^-1); guide: L1MC piRNA 5'p-UAACUAAAUACUAUGCAAGCUGUAGG; MIWI and MILI are mouse PIWI proteins and EfPiwi is from a freshwater sponge; tags in brackets are library labels; higher = faster piRNA-guided slicing of the target). Conditions: auxiliary factor: 500 nM mouse GTSF1.
Method in brief: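 A burst-and-steady-state fit was used to obtain the pre-steady-state cleavage rate. The input data were sequencing reads of uncleaved targets, normalised to depth and to weakly complementary targets, from a […] transcribed, DNA-blocked target RNA library mixed with 1 nM active affinity-purified piRISC holding one synthetic guide, with or without 500 nM GTSF1 partner protein, in HEPES–potassium acetate buffer at 33 °C for 0–8 or 0–960 min. Three trials were pooled and k3 was capped at 0.0001 min^-1.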
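Also: 1 nM active piRISC with 0.1 nM target library at 33 °C single turnover.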

Row | Sequence | pre-steady-state target cleavage rate
1 | UCCUGGAUGAGCUACCAUAGUAUUUAGAAA | 0.00557 ± 0.0043
2 | UCCUGCUAGAGCUUGCAUAGAAUUUAGUUA | 0.0404 ± 0.0063
3 | UCCUGGAUGACCUUGCAUAGUAUUUACAAA | 0.114 ± 0.033
4 | UCCUGGAUCAGCUUGGUUAGUAUUUAGAAA | 0.0485 ± 0.016
5 | UCCUGGAUGAGCUUGCAUAGUAUUAUGUUA | 0.172 ± 0.036
6 | UCCUGGAUGUCCUUGCAUAGUAAUUUGUUA | 0.0222 ± 0.0085
7 | UCCUGGAACAGCUAGCAUAGAAUUUAGUUA | 0.0486 ± 0.0073
8 | UCCUGGAUCACGAUGCAUAGUAUUUAGUAA | 0.173 ± 0.016
9 | UCCUGGAUCAGGUUGCAUAGUAUUUUCAAA | 0.07 ± 0.023
10 | UCCUGGAUGUCGAUGCAUAGUUAUUUAGUUA | 0.00685 ± 0.0037
11 | UCCUGGAUGUCGAUGCAUAGAAUUUAGUUA | 0.0057 ± 0.0026
12 | UCCUGGAUGUCCUAGCAUAGUAUUUUGUUA | 0.0105 ± 0.0061

Same assay, conditions: auxiliary factor: none (no GTSF1)

Row | Sequence | pre-steady-state target cleavage rate
13 | UCCUGGAUGUCGAACGAUAGUUAAUAGUUA | < 0.0001
14 | UCCUGGAUGUCGAACCAUAGUAUUAGUUA | < 0.0001
15 | UCCUGGAUGUCGAAGCAUAGUAAUAAGUUA | < 0.0001
16 | UCCUGGAUGUCGAACCAUAGUAUUAAGUAA | < 0.0001
